An excerpt weighted towards active compounds, which were near 2.9% of everything screened.
MEKK3 PB1 HTS – modulators (inhibitors or enhancers) of MEK5 binding to human MEKK3 PB1 domain. 290,000 compounds, 1.4% hits. Q99759. bead-based flow cytometry, Alexa488-MEK5 binding to MEKK3; actives lie on both sides; 0 = blocked by unlabeled MEK5, 100 = vehicle. binding response (% of control), % at 10 µM;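 active = binding response more than 3 SD above or below the average of its plate-row segment, actives on both sides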;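 note: Alexa488 bead fluorescence after subtracting the streptavidin-only scavenger bead signal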
Target sequence (Q99759 whole entry, looked up, the tested form may be a part): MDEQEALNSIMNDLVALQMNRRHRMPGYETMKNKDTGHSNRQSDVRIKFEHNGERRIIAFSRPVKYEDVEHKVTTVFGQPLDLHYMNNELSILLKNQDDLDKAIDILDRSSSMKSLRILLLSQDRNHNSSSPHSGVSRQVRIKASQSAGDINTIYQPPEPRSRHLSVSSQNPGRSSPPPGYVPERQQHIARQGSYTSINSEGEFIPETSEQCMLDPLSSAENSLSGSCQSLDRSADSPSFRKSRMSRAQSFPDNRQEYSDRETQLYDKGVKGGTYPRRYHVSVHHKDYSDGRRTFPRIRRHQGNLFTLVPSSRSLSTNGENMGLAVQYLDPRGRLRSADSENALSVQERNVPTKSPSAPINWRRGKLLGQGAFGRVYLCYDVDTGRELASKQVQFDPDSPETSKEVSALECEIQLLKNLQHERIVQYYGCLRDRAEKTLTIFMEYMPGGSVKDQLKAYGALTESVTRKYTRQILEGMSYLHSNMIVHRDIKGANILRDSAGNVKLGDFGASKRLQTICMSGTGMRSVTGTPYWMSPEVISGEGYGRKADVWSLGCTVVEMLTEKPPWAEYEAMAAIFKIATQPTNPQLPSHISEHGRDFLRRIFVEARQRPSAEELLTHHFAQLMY
DNA FID counter – displaces DNA intercalator in HCV helicase counter-screen; DNA fluorescent intercalator displacement, fluorescence; AID 1845; 290,000 compounds, 0.17% hits; inhibition, % at 7.9 µM; in the data active = inhibition above about 37%;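 note: higher means more ethidium bromide displaced from hairpin DNA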
MEKK2 WT-MEK5 – raises or lowers MEK5 binding to wildtype human MEKK2 PB1 domain | AID 1531 | 290,000 compounds, 1.1% hits | bead flow cytometry, Alexa488-MEK5 binding to MEKK2 WT; actives lie on both sides | binding response (% of control), % at 10 µM; in the data active = binding response below about 67% or above about 130%
dFosB activator – enhances mouse delta FosB homodimer DNA binding; P13346; purified delta FosB, TAMRA-CDK5 oligo fluorescence polarization; percent of positive-control signal above neutral wells; activation, % at 25 µM; 340,000 compounds, 0.99% hits; AID 493131;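 active = mean activation above about 17%, with every replicate also reaching it, limit read from the data, passing the limit was not always enough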
MEKK2 mut-MEK5 – signal of MEK5 binding to mutant human MEKK2 PB1 domain. bead flow cytometry, Alexa488-MEK5 binding to MEKK2 mutant. percent response, % at 10 µM. 290,000 compounds, 0.35% hits; in the data active = percent response above about 24%, passing the limit was not always enough
A number is an active result; i = inactive; nt = no result shown; ! = not confirmed by another sample; [ ] = dose if it differs, or a comment.

SMILES	MEKK3 PB1 HTS	DNA FID counter	MEKK2 WT-MEK5	dFosB activator	MEKK2 mut-MEK5
CN(C)c1ccc(/C=C/c2cc[n+](C)cc2)cc1	i	i	28	32	i
CCN(CC)c1ccc2c(Cl)c(Br)c(=O)oc2c1	i	i	-27	i	i
COCCCN(C(C)=O)c1nc(-c2ccc(OC)cc2)cs1	i	i	i	i	i
CN(C)c1ccc(/C=C/C(=O)c2cc(Cl)ccc2O)cc1	i	i	-1.0	i	i
COC(=O)c1cn[nH]c1NC(=S)Nc1ccc(Cl)c(Cl)c1	i	i	i	i	i
CC1(C)CC(=O)/C(=C\c2cccc([N+](=O)[O-])c2)C(C)(C)N1	132	i	i	i	i
C=CC(=O)Nc1cccc(N(C)c2ccnc(Nc3ccc(N4CCN(C)CC4)cc3)n2)c1	nt	nt	nt	46	nt
Cc1nn(C)c(C)c1S(=O)(=O)N(CC(=O)NCCCN1CC(C)CC(C)C1)c1ccc(C(C)C)cc1 (stereo unspecified)	i	40	i	i	i
CCOC(=O)c1cnc(SCc2nc(N)nc(Nc3ccc(C)cc3)n2)nc1N	i	i	i	48	i
Cc1ccc(C(=O)N2CCCC(C(=O)Nc3cccc(-c4ccc(F)cc4)c3)C2)cn1 (stereo unspecified)	i	i	i	i	i
CC(C)NC1CCC(Nc2ccnc3cc(Cl)ccc23)CC1 (stereo unspecified)	nt	nt	nt	17	nt
CC(NC(=O)COc1ccccc1F)C1CC2CCC1C2 (stereo unspecified)	i	i	i	i	i
CC1CC(C)CN(CC(=O)NC(c2ccccc2)c2ccccc2)C1 (stereo unspecified)	i	37	i	i	i
CCOc1cc(/C=C2\C(=O)N(c3cccc(C(=O)O)c3)N=C2C(F)(F)F)ccc1OCC(=O)Nc1ccccc1OC	i	43	i	nt	i
CC(=O)N1N=C(c2ccco2)CC1c1ccc(Br)cc1 (stereo unspecified)	i	i	i	i	i
Cc1ccc2[nH]c3nc(N/N=C/c4cccc(O)c4)nnc3c2c1	i	i	i	21	i
O=C(COC(=O)CNC(=O)c1sc2ccccc2c1Cl)Nc1cc(Cl)cc(Cl)c1	i	i	i	167	i
CCc1nc2ccccc2c(C(=O)OCC(=O)N(CC(C)C)c2c(N)n(Cc3ccccc3)c(=O)[nH]c2=O)c1C	nt	nt	nt	i	nt
COc1ccccc1N1CCN(Cc2cc3c(cc2[N+](=O)[O-])OCO3)CC1	i	i	i	i	i
O=C(CCCCl)OCc1cn(-c2ccc(Cl)cc2)nn1	i	i	i	i	i
FC(F)(F)c1ccc(N2CCN(c3ncnc4c3nnn4Cc3ccccc3Cl)CC2)cc1	i	i	i	i	i
CCN(CC)CCn1c2ccccc2c2cnc(N=CN(C)C)c(C#N)c21	i	i	i	29	i
COc1ccccc1OC(C)C(=O)N1CCN(Cc2ccc3c(c2)OCO3)CC1 (stereo unspecified)	i	i	i	i	i
COc1cc(/C=C2\SC(=S)N(NC(=O)c3cccnc3)C2=O)ccc1O	i	i	i	31	i
COc1cc(C(CC(=O)N2CCOCC2)c2c(OC)cc(OC)c3ccc(=O)oc23)cc(OC)c1OC (stereo unspecified)	i	nt	i	i	i
SMILES	MEKK3 PB1 HTS	DNA FID counter	MEKK2 WT-MEK5	dFosB activator	MEKK2 mut-MEK5
CCCNC(=O)C(Cc1ccc(Br)cc1)NC(=O)c1ccc(C#N)cc1 (stereo unspecified)	nt	nt	nt	i	nt
Cc1cc(C(=O)NCc2ccccc2Cl)n(-c2ccccc2)n1	i	i	i	i	i
C=CC[C@@H](Cc1ccc(F)cc1)C(=O)OC[C@H]1CCCN1C(=O)[C@@H](CC=C)CC(=O)N(CCO)Cc1ccccc1	nt	nt	nt	i	nt
Clc1ccc2c(NCCNC3CCCCC3)ccnc2c1	nt	nt	nt	45	nt
Cc1ccccc1Nc1nc(N)nc(-c2oc3ccccc3c2C)n1	i	i	i	i	i
COc1cc(/C=C2\SC(N)=NC2=O)ccc1OCC(=O)Nc1ccc(C)cc1	i	i	i	79	i
CCOc1ccc(CN2CCC(n3nccc3NC(=O)CCCc3ccccc3)CC2)cc1	i	38	i	i	i
Cc1cccnc1NC(=S)NC(=O)c1oc2ccccc2c1C	i	i	i	i	i
Cc1ccc(NC(=S)N(CCCN2CCCC2)Cc2cccn2Cc2ccc(Cl)cc2)cc1C	i	i	228	32	74
CN(CC(=O)NC(=O)NC1CCCCC1)CC(=O)Nc1ccc(Cl)cc1	nt	nt	nt	i	nt
